Drawing on PubChem BioAssay (Tox21), this text covers Potency and outcome for 7 molecules.

Values joined by “and” are separate entries in the source; they are usually repeats but may differ in a detail not shown here. Identical values can stand only once. Records with an inconclusive call do not appear. A structure can be active in one record and inactive in another. Active and inactive are the calls of the source. Unless noted, calls follow the shape of the dose curve; as a rule, active = well fitted curve in the direction sought with a large enough effect in the repeat runs; inconclusive = weak or mixed curves; inactive = no such curve, though single readings can be large; an effect the other way counts as inactive or inconclusive.

For assay [1], the target named is Progesterone receptor (Homo sapiens) (UniProt P06401). As to the kind of experiment: qHTS assay to identify small molecule agonists of the progesterone receptor (PR) signaling pathway (AID 1346784; calls by dose curve; also: nearly all actives have a fitted effect of over 30% in size). The procedure, abridged:
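Fluorescence from LiveBLAzer B/G FRET substrate cleavage (2 hr, RT) reported PR activation in PR-UAS-bla HEK 293T cells treated 16 hr at 37C/5% CO2 with compounds; medium contained 2% charcoal-stripped FBS.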

For assay [2] the target is unchanged. As to the kind of experiment: qHTS assay to identify small molecule antagonists of the progesterone receptor (PR) signaling pathway (AID 1346795; active = well fitted inhibition curve with a large enough effect in the signal ratio in the repeat runs, not every such curve was filed as active; the % refers to the signal ratio). The procedure, abridged:
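Fluorescence intensity measured 2 hr after adding beta-lactamase FRET substrate to PR-UAS-bla HEK293T cells that had been co-treated 16 hr with compound and 1 nM R5020 (final concentration) in 2% charcoal-stripped FBS.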

A short description of assay [3]: qHTS assay to identify small molecule antagonists of the progesterone receptor (PR) signaling pathway - cell viability counter screen (AID 1346798). Also: series mostly up to about 92 µM; nearly all actives have a fitted effect of over 50% in size. Put shortly: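 CellTiter-Glo luminescence; PR-UAS-bla HEK293T, 3,000 cells/well; compound + R5020, 16 hr, 37C/5% CO2; 30 min RT before read.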
A short description of assay [4]: qHTS assay to identify small molecule agonists of the progesterone receptor (PR) signaling pathway - cell viability counter screen (AID 1346799; calls by dose curve; also: nearly all actives have a fitted effect of over 45% in size). The procedure, abridged: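 In parallel with the beta-lactamase readout, cytotoxicity toward PR-UAS-bla HEK293T cells was measured by CellTiter-Glo luminescence following 16 hr compound incubation in 2% charcoal-stripped FBS medium.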

Assay [5] can be described thus: qHTS assay to identify small molecule antagonists of the TGF-beta/Smad signaling pathway - cell viability counter screen (AID 1346824). Also: nearly all actives have a fitted effect of over 50% in size. Put shortly:
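SBE-bla HEK 293T cells were plated overnight at 37 C, then given compounds in DMSO plus TGF-beta1 (added as 0.25 ng/mL solution) for 5 hr. After the bla read, CellTiter-Glo was added to the same wells and luminescence read after 30 min at room temperature.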

A short description of assay [6]: qHTS assay to identify small molecule agonists of the TGF-beta/Smad signaling pathway - cell viability counter screen (AID 1346829). Also: top concentration of the series differs between compounds; nearly all actives have a fitted effect of over 45% in size. Put shortly: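 CellTiter-Glo luminescence readout; SBE-bla HEK 293T cells, overnight plating, compound 5 hr at 37 C/5% CO2, then bla substrate 2 hr RT, then CellTiter-Glo 30 min RT.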
The nature of assay [7]: qHTS assay to identify small molecule agonists of the TGF-beta/Smad signaling pathway (AID 1346859; active = well fitted activation curve with a large enough effect in the signal ratio in the repeat runs, not every such curve was filed as active; the % refers to the signal ratio; also: series mostly up to about 77 µM). Put shortly:
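After overnight seeding, SBE-bla HEK 293T cells are dosed with compounds in DMSO and kept 5 hr at 37 C, 5% CO2. LiveBLAzer-type FRET substrate is then applied for 2 hr at room temperature.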

Assay [8] concerns the target Thyrotropin-releasing hormone receptor (Homo sapiens) (UniProt P34981). As to the kind of experiment: qHTS assay to identify small molecule antagonists of the thyrotropin-releasing hormone receptor (TRHR) signaling pathway (AID 1346877; active = well fitted inhibition curve with a large enough effect in the repeat runs, not every such curve was filed as active; also: series mostly up to about 51 µM). Put shortly:
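HEK293/TRHR cells, 18 h, 37 °C; Ca2+ dye 2 h; cpd 5 min RT; TRH 1 nM final; fluorescence read 3 min, 1 s intervals; 15 concs, triplicate.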

Assay [9] shares this target. As to the kind of experiment: qHTS assay to identify small molecule agonists of the thyrotropin-releasing hormone receptor (TRHR) signaling pathway (AID 1346891; calls by dose curve;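 also: HEK293 cells expressing TRHR with calcium dye readout; series mostly up to about 58 µM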). Put shortly:
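Compounds were tested as agonists at 15 concentrations, in triplicate, on TRHR-Hek293 cells; calcium-sensitive dye fluorescence was recorded for 3 min following addition.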

Assay [10] is described as follows: Human pregnane X receptor (PXR) small molecule agonists, qHTS cell viability counter screen (AID 1346977). Also: nearly all actives have a fitted effect of over 50% in size. The procedure, abridged: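 Viability counter screen: CellTiter-Fluor signal in PXR-Luc HepG2 cells, 24hr compound exposure, 37C, 5% CO2.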
Assay [11] in a line: Caspase-3/7 induction in CHO-K1 cells by small molecules, qHTS cell viability counter screen (AID 1346979). Also: nearly all actives have a fitted effect of over 35% in size. Also: potency is read from the fitted curve at half-maximal effect. Put shortly:
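Viability readout by fluorescence (CellTiter-Fluor) on wild-type CHO-K1 cells exposed for 16hr at 37C and 5% CO2 to compounds delivered in DMSO; reagent incubated 1hr before reading.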

Assay [12] is described as follows: Caspase-3/7 induction in CHO-K1 cells by small molecules, qHTS assay (AID 1346980). Also: nearly all actives have a fitted effect of over 15% in size. Put shortly:
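Wild-type cells were seeded at 1,500 per well and settled 5 hr at 37 C, 5% CO2, then exposed to DMSO-dissolved compounds for 17 hr. Caspase-Glo 3/7 reagent was added, and luminescence was read after 30min at room temperature.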

The nature of assay [13]: Caspase-3/7 induction in HepG2 cells by small molecules, qHTS cell viability counter screen (AID 1346981). Also: series mostly up to about 92 µM; nearly all actives have a fitted effect of over 30% in size. Put shortly: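 Fluorescence read-out of live-cell protease activity (CellTiter-Fluor) after 1 hr with reagent. This was measured in the same wells as the caspase-3/7 luminescence, on HepG2 cells exposed to DMSO-dissolved compounds for 16 hr at 37 C.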
The nature of assay [14]: Caspase-3/7 induction in HepG2 cells by small molecules, qHTS assay (AID 1346978). Also: nearly all actives have a fitted effect of over 15% in size. The procedure, abridged:
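Wild-type HepG2 cells (2,000/well) were settled 5 h at 37 C, 5% CO2, then exposed to compounds in DMSO for 17 h. Caspase-3/7 activity was read by luminescence 30 min after adding Caspase-Glo 3/7 reagent at room temperature.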

Assay [15] has as its target Nuclear receptor subfamily 1 group I member 2 (Homo sapiens) (UniProt O75469). As to the kind of experiment: Human pregnane X receptor (PXR) small molecule agonists, qHTS assay (AID 1346982). Also: nearly all actives have a fitted effect of over 35% in size. Also: potency is read from the fitted curve at half-maximal effect. The procedure, abridged:
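HepG2 PXR-Luc reporter line, 5% charcoal-stripped FBS; 5 hr pre-incubation, compound (DMSO) 24 hr at 37 C/5% CO2; ONE-Glo 30 min RT; luminescence read-out.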

The target is the same in assay [16]. As to the kind of experiment: CYP3A4 induction through human pregnane X receptor (PXR) by small molecules, qHTS assay (AID 1346984). Also: nearly all actives have a fitted effect of over 40% in size. Put shortly: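 HepG2-derived DPX-2 line carrying PXR plus a CYP3A4-promoter luciferase reporter; cells plated 5 hr, compound-exposed 24 hr at 37C. CYP3A4 activity probed with 3uM (final) Luciferin-IPA for 3hr, then luciferase read after One-Glo.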

Assay [17] shares this target. As to the kind of experiment: Human pregnane X receptor (PXR) activation by small molecules, qHTS assay (AID 1346985). Also: nearly all actives have a fitted effect of over 40% in size. The procedure, abridged: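 DPX-2 cells (HepG2 co-transfected with a PXR response element and a CYP3A4-promoter luciferase construct) were seeded at 2,000 per well, rested 5 hr at 37C, then exposed to DMSO-dissolved compounds for 24 hr. Activation was read as luciferase luminescence.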

The target of assay [18] is Cytochrome P450 2D6 (Homo sapiens) (UniProt P10635). As to the kind of experiment: Cytochrome P450 Family 2 Subfamily D Member 6 (CYP2D6) small molecule antagonists: luciferase reporter qHTS assay (AID 1671196). Also: nearly all actives have a fitted effect of over 50% in size. Also: potency is read from the fitted curve at half-maximal effect. The procedure, abridged:
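Luminogenic proluciferin substrate, CYP2D6 enzyme; 10 min RT preincubation with compound, NADPH regeneration system added, 1 h RT. Stop/detection reagent, 20 min RT, luminescence read (RLU). Signal proportional to CYP activity.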

The target in assay [19] is Cytochrome P450 2C19 (Homo sapiens) (UniProt P33261). As to the kind of experiment: Cytochrome P450 Family 2 Subfamily C Member 19 (CYP2C19) small molecule antagonists: luciferase reporter qHTS assay (AID 1671197). Also: nearly all actives have a fitted effect of over 65% in size. Also: potency is read from the fitted curve at half-maximal effect. The procedure, abridged: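 Enzyme-substrate mix with proluciferin substrate (P450-Glo CYP2C19 system) preincubated with compounds 10 min at room temperature; NADPH regeneration solution added, 37C for 1 h; detection reagent stops reaction, luminescence read after 20 min. Ketoconazole positive control.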

Assay [20] concerns the target Cytochrome P450 2C9 (Homo sapiens) (UniProt P11712). As to the kind of experiment: Cytochrome P450 Family 2 Subfamily C Member 9 (CYP2C9) small molecule antagonists: luciferase reporter qHTS assay (AID 1671198). Also: nearly all actives have a fitted effect of over 50% in size. Also: potency is read from the fitted curve at half-maximal effect. The procedure, abridged:
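CYP2C9 activity was measured with a P450-Glo proluciferin substrate. Enzyme–substrate mix was held with compound for 10 min at room temperature, then NADPH regeneration solution was added for 1 h at 37C. Luciferin product was read as luminescence.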

Sequence of Thyrotropin-releasing hormone receptor (Homo sapiens) (P34981 whole entry, looked up): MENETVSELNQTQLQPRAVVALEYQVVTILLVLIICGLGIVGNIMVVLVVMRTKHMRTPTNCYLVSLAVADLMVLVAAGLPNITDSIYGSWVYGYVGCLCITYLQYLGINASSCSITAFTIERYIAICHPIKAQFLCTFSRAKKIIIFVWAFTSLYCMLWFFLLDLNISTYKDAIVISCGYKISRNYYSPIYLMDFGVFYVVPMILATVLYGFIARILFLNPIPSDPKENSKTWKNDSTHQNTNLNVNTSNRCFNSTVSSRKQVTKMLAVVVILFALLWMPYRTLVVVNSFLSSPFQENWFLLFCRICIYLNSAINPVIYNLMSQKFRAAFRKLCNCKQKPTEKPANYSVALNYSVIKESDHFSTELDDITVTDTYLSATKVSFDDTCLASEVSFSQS
Sequence of Cytochrome P450 2C19 (Homo sapiens) (P33261 whole entry, looked up): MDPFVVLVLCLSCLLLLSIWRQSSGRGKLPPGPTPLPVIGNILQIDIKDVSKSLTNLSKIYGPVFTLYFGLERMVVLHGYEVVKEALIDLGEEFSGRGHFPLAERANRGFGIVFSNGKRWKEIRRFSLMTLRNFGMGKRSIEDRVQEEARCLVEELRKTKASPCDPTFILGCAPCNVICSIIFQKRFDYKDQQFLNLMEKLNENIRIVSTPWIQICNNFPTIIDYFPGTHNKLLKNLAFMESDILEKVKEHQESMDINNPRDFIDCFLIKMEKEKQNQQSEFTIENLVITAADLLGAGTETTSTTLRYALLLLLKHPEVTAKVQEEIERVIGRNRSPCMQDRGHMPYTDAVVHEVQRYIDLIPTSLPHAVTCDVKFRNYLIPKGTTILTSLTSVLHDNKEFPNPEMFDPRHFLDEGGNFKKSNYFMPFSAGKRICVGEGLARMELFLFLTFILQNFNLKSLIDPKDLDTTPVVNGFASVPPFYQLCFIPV
Sequence of Progesterone receptor (Homo sapiens) (P06401 whole entry, looked up): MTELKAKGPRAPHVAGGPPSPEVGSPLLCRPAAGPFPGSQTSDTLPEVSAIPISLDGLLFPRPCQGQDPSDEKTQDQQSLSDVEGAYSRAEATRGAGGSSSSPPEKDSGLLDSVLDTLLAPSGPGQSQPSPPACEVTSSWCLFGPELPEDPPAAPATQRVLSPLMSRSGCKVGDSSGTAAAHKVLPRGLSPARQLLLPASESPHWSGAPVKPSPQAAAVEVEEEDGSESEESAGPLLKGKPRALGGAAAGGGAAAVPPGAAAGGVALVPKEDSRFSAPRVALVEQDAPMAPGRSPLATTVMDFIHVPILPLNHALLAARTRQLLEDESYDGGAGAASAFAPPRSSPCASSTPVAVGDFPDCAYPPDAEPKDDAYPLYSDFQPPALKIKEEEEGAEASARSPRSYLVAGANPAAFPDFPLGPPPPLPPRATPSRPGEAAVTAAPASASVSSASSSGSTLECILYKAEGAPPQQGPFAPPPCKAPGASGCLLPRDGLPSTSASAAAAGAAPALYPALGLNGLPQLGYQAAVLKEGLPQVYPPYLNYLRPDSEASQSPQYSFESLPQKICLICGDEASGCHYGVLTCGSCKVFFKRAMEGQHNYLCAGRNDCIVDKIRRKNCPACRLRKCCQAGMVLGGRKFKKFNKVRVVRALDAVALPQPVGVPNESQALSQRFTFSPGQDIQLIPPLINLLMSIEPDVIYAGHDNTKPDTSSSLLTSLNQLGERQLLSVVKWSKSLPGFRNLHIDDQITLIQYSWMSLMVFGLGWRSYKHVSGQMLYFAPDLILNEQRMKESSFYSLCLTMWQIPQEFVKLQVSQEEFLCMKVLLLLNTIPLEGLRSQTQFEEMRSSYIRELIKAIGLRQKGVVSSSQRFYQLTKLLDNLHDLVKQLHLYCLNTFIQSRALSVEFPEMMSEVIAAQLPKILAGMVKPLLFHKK
Sequence of Cytochrome P450 2C9 (Homo sapiens) (P11712 whole entry, looked up): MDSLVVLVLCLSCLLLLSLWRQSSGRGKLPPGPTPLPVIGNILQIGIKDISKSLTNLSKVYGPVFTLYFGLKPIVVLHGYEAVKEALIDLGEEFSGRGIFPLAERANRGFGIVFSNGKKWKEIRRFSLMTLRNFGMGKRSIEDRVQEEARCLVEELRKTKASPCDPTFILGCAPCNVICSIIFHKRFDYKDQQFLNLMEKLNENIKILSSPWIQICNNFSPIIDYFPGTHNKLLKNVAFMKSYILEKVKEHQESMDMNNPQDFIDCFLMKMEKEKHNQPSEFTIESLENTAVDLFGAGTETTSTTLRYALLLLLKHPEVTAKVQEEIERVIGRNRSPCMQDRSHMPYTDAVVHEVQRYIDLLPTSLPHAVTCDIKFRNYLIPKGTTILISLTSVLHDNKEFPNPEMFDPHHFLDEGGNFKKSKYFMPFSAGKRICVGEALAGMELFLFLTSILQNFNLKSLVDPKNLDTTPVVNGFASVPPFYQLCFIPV
Sequence of Cytochrome P450 2D6 (Homo sapiens) (P10635 whole entry, looked up): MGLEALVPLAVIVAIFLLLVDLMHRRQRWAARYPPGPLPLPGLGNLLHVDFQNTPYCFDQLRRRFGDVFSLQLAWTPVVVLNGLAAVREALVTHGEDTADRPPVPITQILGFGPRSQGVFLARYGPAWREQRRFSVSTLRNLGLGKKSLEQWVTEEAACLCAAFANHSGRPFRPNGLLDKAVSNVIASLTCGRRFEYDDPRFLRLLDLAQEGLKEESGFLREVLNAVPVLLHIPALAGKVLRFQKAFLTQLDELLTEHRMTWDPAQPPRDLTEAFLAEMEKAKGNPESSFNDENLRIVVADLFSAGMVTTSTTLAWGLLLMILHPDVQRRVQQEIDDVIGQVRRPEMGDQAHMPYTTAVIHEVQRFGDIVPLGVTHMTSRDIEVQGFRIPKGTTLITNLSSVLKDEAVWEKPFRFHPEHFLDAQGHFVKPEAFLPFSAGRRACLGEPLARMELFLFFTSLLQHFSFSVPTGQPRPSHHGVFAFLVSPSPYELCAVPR
Sequence of Nuclear receptor subfamily 1 group I member 2 (Homo sapiens) (O75469 whole entry, looked up): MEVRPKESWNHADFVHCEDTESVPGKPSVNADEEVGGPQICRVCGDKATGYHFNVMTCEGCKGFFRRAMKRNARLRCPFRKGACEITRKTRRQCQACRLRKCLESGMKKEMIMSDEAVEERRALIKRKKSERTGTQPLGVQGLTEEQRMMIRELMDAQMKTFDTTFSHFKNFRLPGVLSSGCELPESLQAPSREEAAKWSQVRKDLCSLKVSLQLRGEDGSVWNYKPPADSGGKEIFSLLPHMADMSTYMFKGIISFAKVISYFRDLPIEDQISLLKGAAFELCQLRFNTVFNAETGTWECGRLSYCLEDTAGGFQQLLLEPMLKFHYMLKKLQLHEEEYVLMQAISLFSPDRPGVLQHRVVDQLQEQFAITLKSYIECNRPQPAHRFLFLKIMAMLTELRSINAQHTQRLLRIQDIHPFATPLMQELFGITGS

`NCCS(=O)(=O)O`: the Potency result in assay [1], in assay [2], in assay [3], in [4], in [5] and in assay [6] was “inactive” throughout. The Potency entry in assay [8], in assay [9], in [10], in assay [12] and in assay [13] was “inactive” in each case. For the same molecule, in [7], the molecule was classed as inactive. Moreover, the Potency in [11] was 28.4 µM (active) and inactive.
On to `FC(F)(F)C(Cl)Br` (stereo not drawn), for which the Potency result in assay [1], in assay [2], in assay [3], in assay [4], in [5] and in assay [6] was “inactive” throughout. The Potency result in [10], in [14], in assay [11], in assay [12], in [13] and in assay [15] was “inactive” throughout. Further, the Potency entry in assay [16], in assay [17], in [18], in [19] and in assay [20] was “inactive” throughout. Besides, the molecule was called inactive in [7].
On to `Cc1ccc(S(=O)(=O)O)cc1C`, for which the Potency entry in assay [1], in assay [2], in [3], in assay [4], in assay [5] and in assay [6] was “inactive” throughout. Besides, the Potency entry in [8], in [9], in [10], in assay [14], in assay [11] and in [13] was “inactive” each time. In addition, the Potency result in assay [15], in [16], in [17], in [18], in assay [19] and in assay [20] was “inactive” throughout. Further, the outcome in assay [7] was inactive.
For the molecule `Nc1cc([N+](=O)[O-])ccc1C(=O)O`, the Potency entry in [1], in assay [2], in assay [3], in assay [4], in [5] and in assay [6] was “inactive” each time. The Potency result in assay [8], in [9], in assay [10], in [14], in assay [11] and in assay [12] was “inactive” each time. The Potency entry in [13], in [15], in assay [18], in assay [19] and in [20] was “inactive” throughout. In [7], the molecule was classed as inactive.
On to `Nc1cc(Cl)c(N)c(Cl)c1`, for which the Potency entry in [1], in [2], in assay [3], in assay [4], in assay [5] and in [6] was “inactive” throughout. Further, the Potency entry in assay [8], in [9], in assay [10], in [11], in [12] and in assay [13] was “inactive” each time. Besides, the outcome in assay [7] was inactive. Also, the Potency in assay [15] is 68 µM (active) and 54.5 µM (active); in assay [18], 25 µM (active); in assay [19], 8.86 µM (active) and 71 µM (active); in assay [20] it was 15.8 µM (active) and 39.9 µM (active).
`Cc1ccc(C)c(O)c1`: the Potency result in assay [1], in [2], in assay [3], in assay [4], in assay [5] and in assay [6] was “inactive” throughout. Moreover, the Potency result in assay [8], in assay [9], in assay [10], in [11], in [12] and in [13] was “inactive” in each case. The Potency entry in [18] and in [20] was “inactive” throughout. Moreover, the call in [7] was inactive. The Potency in assay [19] was 30.9 µM (active) and inactive.
In the case of `C=CCNCC=C`, the Potency result in assay [1], in assay [2], in assay [3], in [4], in assay [5] and in assay [6] was “inactive” in each case. In addition, the Potency entry in [8], in [9], in assay [10], in assay [14], in [11] and in [13] was “inactive” each time. The Potency entry in assay [15], in assay [18] and in assay [20] was “inactive” each time. Further, the molecule was called inactive in assay [7]. Moreover, the Potency in assay [19] was 39.8 µM (active).
